In the OligoGym collection:

Biological target: CBL
Experiment: pooled miR-30 sensor sort-seq; sequence = guide strand
Conditions: shRNA
Also: reference of the scale not given here.

Sequence | sensor-assay potency score (higher = more potent)
TTTCTTCATCAAATTCTCCATA | -0.795
TATCTGAGAGAGTTCGGCGGGC | -0.0196
TTCCTGAGCAAAGAGGACCAGG | -0.903
TTTGTGAATGAATTTCTGGAGC | -0.665
TTTATTGTGAGGGATTGTCTGG | -0.649
TTATTGTGAGGGATTGTCTGGA | 0.335
TGTTGTAGGATCACCATCCAGA | 0.05
ATACGTACAGCTATCAATCTGC | 0.514
TTCAGAGTTGATTCTCCGCGGG | -0.689
